Data from PubChem BioAssay.
Activity calls are given as the source filed them.

Key:
[1] = small molecules captured by biotinylated probe aFSTL3 – biochemical, small-molecule microarray, fluorescence 635/667, stem cell growth factor project, primary screen (AID 1064); conditions: higher = more signal;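 further: measures binding of the biotinylated anti-FSTL3 antibody to printed compounds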
[2] = binders from COS7 lysate, DM2A8 probe, primary screen, torsin A project, cell lysate, small-molecule microarray, fluorescence 635/667 (AID 1065); conditions: higher = more signal, COS7 lysate expressing mutant human TOR1A
[3] = small molecules captured by biotinylated probe aFGF2 – biochemical, small-molecule microarray, fluorescence 635/667, stem cell growth factor project, primary screen (AID 1067); conditions: higher = more signal;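 further: measures binding of biotinylated aFGF2 protein to printed compounds on slides; z-score merges feature fluorescence and signal-to-noise across triplicate slides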
[4] = small molecules captured by biotinylated probe aFGF10 – biochemical, small-molecule microarray, fluorescence 635/667, stem cell growth factor project, primary screen (AID 1071); conditions: higher = more signal;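 further: score merges 667 nm spot intensity and signal to noise from triplicate slides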
[5] = biological target: Neurogenic locus notch homolog protein 2 (Homo sapiens) (UniProt Q04721); assay: small molecules binding Notch2 protein – biochemical, small-molecule microarray, 635 nm fluorescence, stem cell growth factors, primary screen (AID 1073); conditions: higher = more signal
[6] = biological target: Pro-neuregulin-1, membrane-bound isoform (Homo sapiens) (UniProt Q02297); assay: small molecules binding neuregulin-1 protein – biochemical, small-molecule microarray, fluorescence 635/667, psychiatric disease protein project, primary screen (AID 1075); conditions: NRG1 binding, 635 nm fluorescence, higher = more signal;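 further: score combines 667 nm spot fluorescence with signal to noise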
Pro-neuregulin-1, membrane-bound isoform (Homo sapiens), sequence (Q02297 whole entry, looked up, the tested form may be a part, canonical isoform): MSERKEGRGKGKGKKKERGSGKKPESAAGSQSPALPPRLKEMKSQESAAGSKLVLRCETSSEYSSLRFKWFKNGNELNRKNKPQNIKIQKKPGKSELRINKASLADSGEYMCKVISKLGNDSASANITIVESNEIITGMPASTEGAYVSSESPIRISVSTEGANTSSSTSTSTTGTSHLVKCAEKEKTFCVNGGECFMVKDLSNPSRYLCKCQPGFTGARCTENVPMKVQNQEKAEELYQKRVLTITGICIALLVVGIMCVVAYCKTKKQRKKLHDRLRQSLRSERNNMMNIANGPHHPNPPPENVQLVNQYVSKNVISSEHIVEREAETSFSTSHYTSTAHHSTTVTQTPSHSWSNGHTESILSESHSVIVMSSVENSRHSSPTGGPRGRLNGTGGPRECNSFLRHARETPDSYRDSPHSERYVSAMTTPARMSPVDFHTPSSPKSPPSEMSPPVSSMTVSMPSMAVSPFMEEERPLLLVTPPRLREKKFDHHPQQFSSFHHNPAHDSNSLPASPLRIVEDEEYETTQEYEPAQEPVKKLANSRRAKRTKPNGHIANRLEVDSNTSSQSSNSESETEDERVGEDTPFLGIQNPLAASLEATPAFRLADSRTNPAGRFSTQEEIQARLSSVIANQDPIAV

[7] = system: Neuregulin-1 EGF-like domain; assay: small molecules binding NRG1 EGF domain – biochemical, small-molecule microarray, 635 nm fluorescence, primary screen (AID 1081); conditions: higher = more signal;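 further: binding of the protein to compounds printed on small-molecule microarray slides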
[8] = FRG1 expression reporter modulators in myotubes – cell-based, C2C12 myotubes, firefly/Renilla luciferase, luminescence, FRG1 inhibition for FSHD, primary screen (AID 1084); conditions: FRG1 promoter luciferase, higher = more signal, called active from +8 up or from −8 down
[9] = small molecules captured by biotinylated probe aFST – biochemical, small-molecule microarray, fluorescence 635/667, stem cell growth factor project, primary screen (AID 1086); conditions: higher = more signal;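 further: score merges 667 nm fluorescence with signal-to-noise of each printed compound spot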
[10] = binders of probe aHhip on microarray, primary screen, stem cell growth factor project, biochemical, small-molecule microarray, fluorescence 635/667 (AID 1087); conditions: higher = more signal;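 further: score merges spot fluorescence at 667nm with spot signal to noise ratio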
[11] = system: PRMT1 (protein arginine N-methyltransferase 1); assay: small molecules binding arginine methyltransferase PRMT1 – biochemical, small-molecule microarray, 635 nm fluorescence, primary screen (AID 1088); conditions: higher = more signal;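 further: binding of Prmt1 protein to compounds spotted on small-molecule microarray slides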
[12] = growth effects on S. cerevisiae YJM789 – YJM789 clinical isolate, OD600, 24 h, basal, primary screen (AID 1089); conditions: higher = more signal, called active from +8 up or from −8 down;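 further: growth of clinical yeast isolate S. cerevisiae YJM 789 seeded 1000 cells per well; test concentration not given here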
[13] = S. pombe growth modifiers, basal conditions – strain 972, OD600, 24 h, no modulator, primary screen (AID 1090);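 further: basal condition with compound alone and no growth modifier present; test concentration not given here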; conditions: S. pombe 972 growth, higher = more signal, called active from +8 up or from −8 down
[14] = budding yeast growth modifiers under rapamycin – strain BY4716, OD600, 96 h, primary screen (AID 1091); further: test concentration not given here; conditions: S. cerevisiae BY4716 + rapamycin, higher = more signal, called active from +8 up or from −8 down
[15] = biological target: Torsin-1A-interacting protein 2 (Homo sapiens) (UniProt Q8NFQ8); assay: small molecules binding lysate-expressed LULL1 – cell lysate, human LULL1 lysate, 635/667 nm fluorescence, primary screen (AID 1092); conditions: small-molecule microarray, hLULL1 lysate binding, 635 nm fluorescence; higher = more signal;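 further: probe is lysate of COS7 cells overexpressing human LULL1; score merges per-feature 667 nm fluorescence with signal-to-noise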
Torsin-1A-interacting protein 2 (Homo sapiens), sequence (Q8NFQ8 whole entry, looked up): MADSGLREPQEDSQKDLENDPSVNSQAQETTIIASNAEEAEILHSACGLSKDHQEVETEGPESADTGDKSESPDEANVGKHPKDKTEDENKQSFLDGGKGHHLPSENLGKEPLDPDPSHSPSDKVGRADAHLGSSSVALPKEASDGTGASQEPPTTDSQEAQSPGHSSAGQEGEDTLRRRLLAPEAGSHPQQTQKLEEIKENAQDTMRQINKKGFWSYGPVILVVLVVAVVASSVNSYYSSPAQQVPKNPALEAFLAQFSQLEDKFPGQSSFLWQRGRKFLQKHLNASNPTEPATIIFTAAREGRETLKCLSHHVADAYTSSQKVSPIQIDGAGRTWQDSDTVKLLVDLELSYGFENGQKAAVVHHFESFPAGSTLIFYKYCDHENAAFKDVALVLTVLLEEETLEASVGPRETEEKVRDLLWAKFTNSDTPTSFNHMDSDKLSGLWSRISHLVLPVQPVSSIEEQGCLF

[16] = optical density change of DRC41 E. coli – strain DRC41, OD650, 24 h, E. coli filamentation project, primary screen (AID 1093);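 further: MC1000 strain lacking acrAB efflux and sulA so SOS filamentation is blocked; test concentration not given here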; conditions: E. coli DRC41 growth, higher = more signal, called active from +8 up or from −8 down
[17] = probe aLefty2 binding to arrayed compounds – biochemical, biotinylated probe, 635/667 nm fluorescence, primary screen (AID 1094); conditions: small-molecule microarray, higher = more signal;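 further: score merges spot fluorescence near 667 nm with spot signal-to-noise ratio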
[18] = system: Noggin (protein binding on small-molecule microarray); assay: small molecules binding Noggin protein – biochemical, 635/667 nm fluorescence, primary screen (AID 1095); conditions: 635 nm fluorescence, higher = more signal;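 further: score merges 667 nm feature fluorescence with signal to noise over triplicate slides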
[19] = biological target: Neurogenic locus notch homolog protein 3 (Homo sapiens) (UniProt Q9UM47); assay: small molecules binding NOTCH3 protein – biochemical, 635/667 nm fluorescence, primary screen (AID 1096); conditions: small-molecule microarray, 635 nm fluorescence, higher = more signal
Neurogenic locus notch homolog protein 3 (Homo sapiens), sequence (Q9UM47 whole entry, looked up): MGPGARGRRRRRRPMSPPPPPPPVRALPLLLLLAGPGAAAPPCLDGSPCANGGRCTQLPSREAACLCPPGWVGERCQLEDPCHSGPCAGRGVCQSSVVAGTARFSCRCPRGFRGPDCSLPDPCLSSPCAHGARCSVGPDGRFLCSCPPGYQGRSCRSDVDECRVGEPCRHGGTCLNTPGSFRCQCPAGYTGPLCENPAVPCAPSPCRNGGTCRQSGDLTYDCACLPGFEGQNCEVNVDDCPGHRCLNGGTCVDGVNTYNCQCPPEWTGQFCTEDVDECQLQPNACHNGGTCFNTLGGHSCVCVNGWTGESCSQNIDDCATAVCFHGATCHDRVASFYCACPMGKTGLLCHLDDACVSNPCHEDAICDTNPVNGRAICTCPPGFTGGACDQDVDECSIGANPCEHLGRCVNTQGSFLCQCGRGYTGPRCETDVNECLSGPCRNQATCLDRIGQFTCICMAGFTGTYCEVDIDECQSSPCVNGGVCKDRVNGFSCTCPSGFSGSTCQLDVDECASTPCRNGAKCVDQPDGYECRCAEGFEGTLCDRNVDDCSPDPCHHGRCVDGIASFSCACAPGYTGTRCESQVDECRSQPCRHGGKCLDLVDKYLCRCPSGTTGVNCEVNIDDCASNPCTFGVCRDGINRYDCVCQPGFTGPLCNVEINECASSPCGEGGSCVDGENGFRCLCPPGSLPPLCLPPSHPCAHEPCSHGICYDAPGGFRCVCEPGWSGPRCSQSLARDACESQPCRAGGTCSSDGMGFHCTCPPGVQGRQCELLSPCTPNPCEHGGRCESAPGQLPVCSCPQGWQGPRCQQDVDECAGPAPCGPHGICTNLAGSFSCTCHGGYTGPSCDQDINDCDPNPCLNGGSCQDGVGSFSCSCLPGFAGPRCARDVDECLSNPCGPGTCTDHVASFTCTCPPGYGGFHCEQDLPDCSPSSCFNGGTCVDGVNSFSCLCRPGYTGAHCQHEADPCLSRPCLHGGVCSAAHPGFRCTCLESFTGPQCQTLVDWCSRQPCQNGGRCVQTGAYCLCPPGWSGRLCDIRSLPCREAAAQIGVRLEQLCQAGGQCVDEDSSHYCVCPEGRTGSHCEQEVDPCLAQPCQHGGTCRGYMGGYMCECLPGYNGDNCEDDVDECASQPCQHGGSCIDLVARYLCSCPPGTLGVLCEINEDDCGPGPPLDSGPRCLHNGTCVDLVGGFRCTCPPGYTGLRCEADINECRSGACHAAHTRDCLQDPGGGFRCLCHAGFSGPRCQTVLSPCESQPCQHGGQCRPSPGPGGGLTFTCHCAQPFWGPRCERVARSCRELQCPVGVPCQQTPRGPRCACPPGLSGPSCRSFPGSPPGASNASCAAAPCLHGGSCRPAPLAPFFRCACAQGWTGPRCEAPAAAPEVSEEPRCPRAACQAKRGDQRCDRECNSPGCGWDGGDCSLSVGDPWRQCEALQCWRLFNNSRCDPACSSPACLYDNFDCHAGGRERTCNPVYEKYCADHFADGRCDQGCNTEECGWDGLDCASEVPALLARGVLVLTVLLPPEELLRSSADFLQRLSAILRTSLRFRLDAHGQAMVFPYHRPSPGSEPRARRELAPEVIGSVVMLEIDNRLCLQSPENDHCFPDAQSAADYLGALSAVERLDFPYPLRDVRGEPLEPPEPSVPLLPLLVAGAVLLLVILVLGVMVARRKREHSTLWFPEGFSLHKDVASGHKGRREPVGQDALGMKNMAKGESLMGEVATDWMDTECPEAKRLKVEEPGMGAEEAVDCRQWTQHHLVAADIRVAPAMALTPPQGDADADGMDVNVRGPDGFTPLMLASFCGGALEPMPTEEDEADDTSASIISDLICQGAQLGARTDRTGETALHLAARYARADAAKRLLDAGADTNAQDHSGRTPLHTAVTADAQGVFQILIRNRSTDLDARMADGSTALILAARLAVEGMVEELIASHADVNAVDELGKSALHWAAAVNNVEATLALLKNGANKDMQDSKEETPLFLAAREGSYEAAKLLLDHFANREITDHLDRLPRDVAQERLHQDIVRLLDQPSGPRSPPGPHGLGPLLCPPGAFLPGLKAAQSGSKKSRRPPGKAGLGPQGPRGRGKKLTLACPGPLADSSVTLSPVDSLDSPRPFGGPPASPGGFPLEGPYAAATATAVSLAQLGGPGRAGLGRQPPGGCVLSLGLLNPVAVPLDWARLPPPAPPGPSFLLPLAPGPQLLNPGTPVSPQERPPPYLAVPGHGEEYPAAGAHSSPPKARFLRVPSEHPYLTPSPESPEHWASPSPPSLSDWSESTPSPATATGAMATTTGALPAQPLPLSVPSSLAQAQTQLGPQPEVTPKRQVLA

[20] = probe aEGFR binding to arrayed compounds – biochemical, biotinylated probe, 635/667 nm fluorescence, primary screen (AID 1097); conditions: small-molecule microarray, higher = more signal;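 further: probe is a biotinylated anti-EGFR antibody binding compounds printed on slides; score combines fluorescence near 667 nm and signal to noise of each spot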

| SMILES | composite z-score [1] | composite z-score [2] | composite z-score [3] | composite z-score [4] | composite z-score [5] | composite z-score [6] | composite z-score [7] | z-score [8] | composite z-score [9] | composite z-score [10] | composite z-score [11] | z-score [12] | z-score [13] | z-score [14] | composite z-score [15] | z-score [16] | composite z-score [17] | composite z-score [18] | composite z-score [19] | composite z-score [20] |
| --- | --- | --- | --- | --- | --- | --- | --- | --- | --- | --- | --- | --- | --- | --- | --- | --- | --- | --- | --- | --- |
| CCOC(=O)C1=CC[C@@H](c2ccccc2C(F)(F)F)N(S(=O)(=O)c2ccc(C)cc2)[C@H]1c1ccc(C#N)cc1 | -0.0042 | 0.0813 | 0.0625 | 0.692 | 1.36 | 0.988 | 1.25 | 0.852 (inactive) | 1.11 | -0.0024 | 0.884 | -0.242 (inactive) | 1.2 (inactive) | 3.51 (inactive) | 2.56 | -0.156 (inactive) | -0.0099 | 0.292 | 1.03 | -0.0061 |
| O=C1O[C@@H](c2ccccc2)[C@@H](c2ccccc2)N2[C@@H](c3ccccc3OCCO)[C@]3(C(=O)Nc4ccc(C#CCCO)cc43)[C@@H](C(=O)N3CCCCCCC3)[C@H]12 | 4.01 | 2.76 | 1.1 | 1.47 | 1.83 | 2.86 | 1.35 | -3.55 (inactive) | 3.89 | 2.64 | 1.53 | 0.295 (inactive) | -4.61 (inactive) | 1.33 (inactive) | 5.16 | -0.798 (inactive) | 1.99 | 2.28 | 1.01 | 1.49 |
| COC(=O)[C@H](Cc1ccccc1)N1CC(/C=C/C2CC2)=C[C@H]1[C@H](O)Cc1ccccc1 | -0.284 | 0.177 | -0.104 | 0.6 | 0.34 | 0.821 | 1.01 | -2.56 (inactive) | 0.101 | 0.0274 | 1.54 | -0.457 (inactive) | -3.67 (inactive) | -0.677 (inactive) | 1.18 | -0.25 (inactive) | -0.161 | 0.961 | 0.899 | -0.0343 |
| CC(C)(C)N1CC=CC23O[C@@H]4C=CCCOC(=O)C4[C@H]2C(=O)N(CCO)[C@@H]3C1=O (stereo not given in full) | -0.0666 | -0.46 | -0.132 | -0.133 | -0.717 | 0.767 | 1.48 | 0.22 (inactive) | -0.474 | -0.236 | 0.13 | -0.125 (inactive) | -0.229 (inactive) | -0.0913 (inactive) | -1.67 | 0.976 (inactive) | -0.267 | -0.365 | -0.696 | -0.112 |
| COCCOC(=O)N1C(=O)[C@@]2(c3cc(C#CC4=CCCCC4)ccc31)[C@H](C(=O)N1CCCCCCC1)[C@H]1C(=O)O[C@H](c3ccccc3)[C@H](c3ccccc3)N1[C@@H]2c1ccc(O)cc1 | 0.804 | 0.0395 | -0.0226 | 0.119 | 0.464 | -0.215 | 1.14 | -0.472 (inactive) | 0.409 | -0.31 | 1.56 | -1.17 (inactive) | 0.509 (inactive) | 0.983 (inactive) | 2.88 | 1.53 (inactive) | 0.295 | 0.795 | 0.807 | 0.0383 |
| CN(C)C(=O)[C@]1(CCS(=O)(=O)c2ccccc2)N=C(c2ccc(OCCCO)cc2)O[C@@H]1c1ccccc1N=[N+]=[N-] | 0.169 | 1.13 | 0.15 | 1.16 | 1.59 | 1.27 | 1.4 | 2.79 (inactive) | 1.84 | 0.155 | 1.53 | 0.154 (inactive) | -0.327 (inactive) | 1.69 (inactive) | 3.78 | 0.0837 (inactive) | 0.429 | 1.42 | 1.05 | 0.204 |
| COC(=O)Cn1c(C(=O)N(C)C)cc2c1C[C@H]1CN(C(=O)c3ccccc3)[C@@](Cc3ccc(F)cc3)(C(=O)OC)[C@@H]21 | 0.0501 | -0.152 | 0.154 | 1.24 | 1.65 | 0.88 | 1.13 | -0.438 (inactive) | 0.114 | -0.15 | -0.397 | 1.28 (inactive) | 1.42 (inactive) | 1.61 (inactive) | 2.81 | -0.581 (inactive) | 0.639 | -0.327 | 0.104 | 0.561 |
| COc1ccc([Si](C)(C)[C@H]2[C@H](CCn3cc([C@H](O)c4ccccc4)nn3)O[C@@]3(C(=O)N(Cc4ccc(N5C(=O)c6cccc7cccc5c67)cc4)c4ccccc43)[C@@H]2C)cc1 | 0.193 | -0.241 | -0.159 | 0.595 | -0.715 | 0.45 | 1.1 | -3.35 (inactive) | -0.403 | -0.0994 | 0.643 | 0.642 (inactive) | 1.17 (inactive) | 2.55 (inactive) | 0.277 | 0.021 (inactive) | -0.0674 | -0.162 | -0.0817 | -0.285 |
| [N-]=[N+]=Nc1ccccc1C[C@]1(C(N)=O)N=C(c2ccc(OCCCO)cc2)O[C@H]1c1ccccc1N=[N+]=[N-] | 0.12 | 0.902 | 0.0598 | 1.05 | 1.23 | 1.42 | 1.21 | -1.08 (inactive) | 0.359 | -0.0237 | 1.55 | -0.376 (inactive) | -1.28 (inactive) | -0.686 (inactive) | 2.89 | -0.436 (inactive) | 0.546 | -0.306 | 0.877 | 0.701 |
| O=C1OCC=C[C@H]2OC34C=CCN(Cc5ccccc5)C(=O)[C@H]3N(CCCCCCO)C(=O)[C@@H]4[C@@H]12 (stereo not given in full) | 0.329 | -0.443 | -0.191 | -0.0166 | -0.812 | 0.273 | 1.12 | -0.843 (inactive) | -0.474 | -0.249 | -0.325 | -0.997 (inactive) | 0.0262 (inactive) | -1.53 (inactive) | 1.76 | 2.11 (inactive) | 0.0124 | -0.742 | -0.153 | -0.159 |
